Sampled rows, rich in hits. Any-hit rate of the full collection: about 18%.
PLK1 PBD block – PLK1 (human) polo-box domain binding inhibition; Plk1 PBD binding of FITC phosphopeptide, fluorescence polarization; Potency, µM, actives largely listed as inhibitors; actives 2.8% (n = 360,000); note: series mostly up to about 57 µM; nearly all actives have a fitted effect of over 65% in size
Target sequence (P53350 whole entry, looked up, the tested form may be a part): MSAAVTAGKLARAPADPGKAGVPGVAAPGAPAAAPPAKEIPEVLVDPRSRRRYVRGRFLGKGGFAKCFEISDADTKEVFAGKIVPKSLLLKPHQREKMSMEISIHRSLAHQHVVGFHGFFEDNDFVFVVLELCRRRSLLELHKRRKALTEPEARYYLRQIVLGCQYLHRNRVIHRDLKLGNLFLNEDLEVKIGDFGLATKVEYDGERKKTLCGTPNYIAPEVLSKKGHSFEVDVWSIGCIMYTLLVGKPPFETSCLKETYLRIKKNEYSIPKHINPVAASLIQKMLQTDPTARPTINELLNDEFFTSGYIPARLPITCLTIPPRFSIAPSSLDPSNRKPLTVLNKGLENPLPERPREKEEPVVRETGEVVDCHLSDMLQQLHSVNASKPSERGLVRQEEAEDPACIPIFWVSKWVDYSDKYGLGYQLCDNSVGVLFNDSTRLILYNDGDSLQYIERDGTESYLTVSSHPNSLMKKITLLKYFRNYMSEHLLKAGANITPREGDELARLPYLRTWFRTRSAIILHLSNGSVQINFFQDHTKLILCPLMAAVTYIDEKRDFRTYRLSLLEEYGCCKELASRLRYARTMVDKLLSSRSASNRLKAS
VDR inhibitor – blocks the human vitamin D receptor | VDR-SRC2-3 peptide fluorescence polarization, 2 h | Potency, µM, hits mostly inhibitors | actives 0.93% (n = 400,000) | AID 504847
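The screen uses fluorescence polarization to detect compounds that interfere with recruitment of the SRC2-3 coactivator peptide to VDR; plates are read after 2 h at room temperature.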
TDP1 inh – TDP1 (human) enzyme inhibition | Q9NUW8 | recombinant TDP1, AlphaScreen DNA substrate cleavage | Potency, µM (highest dose often 130 µM), actives largely listed as inhibitors | actives 0.28% (n = 350,000); note: nearly all actives have a fitted effect of over 40% in size
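Compounds were preincubated with Tdp1 (1 nM final) for 15 min at room temperature before substrate (15 nM final) started a 5 min reaction; beads (10 ug/ml final) were then added for 10 min before AlphaScreen detection.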
DT40 TDP1 no CPT – qHTS for Inhibitors of human tyrosyl-DNA phosphodiesterase 1 (TDP1): qHTS in cells in absence of CPT. actives 15% (n = 420,000). DT40 Tdp1-/- hTDP1 cells, no CPT, ATP luminescence, 48 h. Potency, µM (top dose mostly 46.2 µM), usual class: inhibitors; note: nearly all actives have a fitted effect of over 55% in size
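DT40 Tdp1-/-;hTDP1 cells, no CPT (DMSO vehicle only), 400 cells/well; compounds pin-transferred; ≥48 hr, 37 °C; CellTiter-Glo 30 min RT dark, luminescence read.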
GCN5L2 inh – blocks human GCN5L2 histone acetyltransferase; Q92830; GCN5L2 HAT assay, ThioGlo1 CoA-SH fluorescence; Potency, µM (titrated, usually from 58.9 µM), most hits filed as inhibitors; actives 0.21% (n = 390,000)
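Preincubate 20nM GCN5L2 with compound 15 min, RT → add 50uM ThioGlo1 + 75uM H3(1-25) + 70uM acetyl-CoA → read fluorescence 0 and 20 min. Primary qHTS; fluorescent artifacts likely.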
DT40 TDP1 CPT – growth inhibition of DT40 Tdp1-/-;hTDP1 cells with camptothecin (screen for TDP1 inhibitors); AID 686979; actives 12% (n = 420,000); chicken DT40 Tdp1-/-;hTDP1 cells + 20 nM CPT, ATP luminescence, 48 h; Potency, µM (highest dose often 46.2 µM), actives largely listed as inhibitors; note: nearly all actives have a fitted effect of over 55% in size
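Cell growth measured by CellTiter-Glo luminescence after a minimum 48 h, 37 C compound exposure with 20 nM CPT in Tdp1-knockout DT40 cells stably expressing hTDP1, seeded 400/well; qHTS titration format.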
A number is an active result; 0 = inactive; ? = inconclusive; - = not tested or not shown; [ ] = remark or other dose. Calls come from the whole dose curve; as a rule, active = well fitted curve in the direction sought with a large enough effect; inconclusive = small, poorly fitted or top-dose-only effect, or another doubt; inactive = no such curve, though single readings can be large; an effect the other way counts as inactive or inconclusive.

SMILES	PLK1 PBD block	VDR inhibitor	TDP1 inh	DT40 TDP1 no CPT	GCN5L2 inh	DT40 TDP1 CPT
CC(=O)Nc1sc2c(c1C#N)CCC2	0	0	0	0	0	0
Cc1cccc(NC(=O)C(C)Sc2nc3nc(C)cc(C)n3n2)c1 (stereo unspecified)	0	0	0	0	0	0
CCOC(=O)C1CCCCN1C(=O)c1cc2ccc(OC)cc2c2cc(OC)c(OC)cc12 (stereo unspecified)	0	0	-	18.4µM	-	?
COC/C=C/C1=CC2=CC(=O)C(C)(OC(=O)c3cnc4ccccc4n3)C(=O)C2=CN1CCOC (stereo unspecified)	?	0	0[12.3 µM]	?	-	?
CC(C)c1ccc(NC(=O)C2(C)Cc3c(-c4ccccc4)ccnc3O2)cc1 (stereo unspecified)	0	-	-	?	-	18µM
CN(C)S(=O)(=O)c1cccc(C(=O)Nc2ccc(C(=O)Nc3cccc(S(N)(=O)=O)c3)cc2)c1	0	0	0	?	0	0
CCN(CC)c1ccc(C2Nc3ccccc3-c3cc(C)nn32)cc1 (stereo unspecified)	-	0	0	0	0	0
C[C@@H]1C=C[C@](Cc2ccccc2)(C(=O)NCCCNc2ncc(C(F)(F)F)cc2Cl)N1C(=O)c1ccccc1	-	-	0	-	-	-
CN1CCN(C(=O)C2=C[C@H](c3ccccc3)C[C@H](OCc3ccc(CO)cc3)O2)CC1	0	0	0	0	0	0
CCOC(=O)c1cc(=O)c2ccc(OCC(=O)Nc3ccc(F)cc3)cc2o1	0	0	0	0	0	0
CC(C)(CC(=O)OCC(=O)Nc1ccccc1F)CC1=NS(=O)(=O)c2ccccc2N1	0	0	0	13µM	0	23µM
CCC(NC(=O)c1cc(COc2ccc(Cl)cc2OC)on1)c1ccncc1 (stereo unspecified)	0	0	0	?	?	?
CCNc1ccc(Br)cc(C(=O)/C=C/c2ccccc2Cl)c1=O	?	28µM	-	10µM	-	9.2µM
O=C(Nc1cccc(-c2ccc(F)cc2)c1)C1CCCN(C(=O)c2cscn2)C1 (stereo unspecified)	0	0	0	?	0	13µM
CN1CCN(C(=O)CN(C)S(=O)(=O)c2cc(Cl)ccc2Cl)CC1	0	0	-	0	0	0
COc1ccccc1NC(=O)NCCN1CCNC1=O	0	0	0	0	0	0
CCCN(CC(=O)Nc1ccccc1C)C(=O)c1ccc(N2CCCC(C)C2)c([N+](=O)[O-])c1 (stereo unspecified)	0	0	-	?	-	?
CC(=O)c1c(C)[nH]c(C(=O)OCc2csc(CC(=O)Nc3ccccc3C)n2)c1C	0	0	0	9.2µM	0	18µM
CCCc1cc(=O)oc2c(C)c(OCC(=O)Nc3ccc(CN4CCOCC4)cc3)ccc12	0	0	0	?	0	14.6µM
Cc1ccc(C2CC(=O)N(Cc3ccc(F)cc3)c3c2c(C)nn3-c2nc(C)cc(C)n2)cc1 (stereo unspecified)	-	0	0	?	0	?
O=C(CCNS(=O)(=O)c1ccc(Br)cc1)NC1CCN(Cc2ccccc2)CC1	0	0	0	13µM	0	?
CCOC(=O)Cn1c(C)cc(COC)c(C#N)c1=O	0	0	0	5.2µM	0	0
Cc1ccc(N2C(=O)c3ccc(C(=O)N4CCN(Cc5ccccc5)CC4)cc3C2=O)cc1	0	0	0	0	0	0
Cc1nc2c(F)c(F)c(C(F)(F)F)c(F)c2[nH]1	0	0	0	21µM	0	?
NC(C(=O)O)c1ccc(O)cc1 (stereo unspecified)	-	0	0	-	0	-
O=C(OCC(=O)N1CCCc2ccccc21)c1cccc(S(=O)(=O)N2CCc3ccccc32)c1	0	0	0	?	0	?

Assay outcomes deposited in PubChem BioAssay by National Center for Advancing Translational Sciences (NCATS).
